Compound activity deposited in PubChem by The Scripps Research Institute Molecular Screening Center.
hcDAF12 agonist = H. contortus DAF-12 activation, primary screen | AID 652067 | activation, % at 6.8 µM | 370,000 tested, 1.4% active | HEK293 hcDAF-12 lit1-tk-luc reporter, luminescence; 0% DMSO, 100% Δ7-dafachronic acid;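 active = activation above the mean of all tested compounds plus 3 SD, cut at about 5.5% in these data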
hgDAF-12 ag = activates the H. glycines DAF-12 receptor ligand-binding domain; HEK293 GAL4-hgDAF12 UAS-luciferase reporter, agonist luminescence; normalized to butyrate control; activation, % at 6.8 µM; 370,000 tested, 1.8% active; AID 687014;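 active = activation above a cutoff set at the mean of all screened compounds plus 3 SD, cut at about 10% in these data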
DAX1 inh-1 = blocks DAX1 repression of SF-1 activated StAR promoter. AID 652010. 370,000 tested, 1.1% active. inhibition, % at 6.8 µM. HEK293T StAR-luciferase reporter, SF-1/DAX-1 repression relief;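 active = inhibition above the mean over all tested compounds plus 3 SD, cut at about 3.6% in these data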;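 note: higher inhibition means more luminescence from relief of DAX-1 repression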
DAX1 inh-2 = inhibitors of human orphan nuclear receptor DAX1 (NR0B1). P51843. HEK293 Gal4-DAX1 luciferase reporter, luminescence. inhibition, % at 6.75 µM. 340,000 tested, 0.99% active. AID 504766;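 active = inhibition above the mean over all tested compounds plus 3 SD, cut at about 4.2% in these data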;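 note: inhibition shows as a rise in luminescence from relieved DAX1 repression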
ssDAF12 agonist = activators of S. stercoralis DAF-12 nuclear receptor; activation, % at 6.8 µM; HEK293 ssDAF-12/GRIP1 lit1-tk-luc reporter, luminescence; % of 3 µM dafachronic acid response; 370,000 tested, 1% active; AID 652126;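 active = activation above the mean over all tested compounds plus 3 SD, cut at about 0.9% in these data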
AHR activator = human AHR activation | P35869 | 320,000 tested, 2.5% active | AHR-responsive luciferase reporter cells, luminescence | activation, % at 5 µM; in the data active = activation above about 47%
Each line names hits and unclear results; the compound was inactive in the other large screens. An excerpt weighted towards active compounds, which were near 5.7% of everything screened.

CCOC(=O)c1c(C)[nH]c(C(=O)OCc2ccccc2F)c1C	hcDAF12 agonist 6.3, hgDAF-12 ag 13, DAX1 inh-2 5.5
O=C1CN(c2ccccc2)C(=S)N1C(=O)c1ccc(Br)cc1	hgDAF-12 ag 14, DAX1 inh-2 7.7
O=c1/c(=C/c2ccccn2)sc2nc3ccccc3n12	ssDAF12 agonist 1.3
Cc1ccc2c(c1)/C(=N/N1C(=O)c3ccccc3C1=O)C(=O)N2	none
COc1ccc(-c2[nH]c(-c3cccc(OC)c3)nc2SCC(=O)NCc2ccco2)cc1	AHR activator 77
Cc1nc2ccc(Br)cn2c1C(=O)N/N=C\c1ccccc1[N+](=O)[O-]	hcDAF12 agonist 6.2, hgDAF-12 ag 10.5 (no result: DAX1 inh-2)
O=C(CNC(=O)c1ccc(Cl)cc1)OCc1nc2ccccc2s1	hcDAF12 agonist 6.2
Fc1ccc(-c2nc3c(Cl)cc(C(F)(F)F)cn3c2Cc2ccccc2)cc1	none (no result: DAX1 inh-2, AHR activator)
CCOC(=O)CNc1c(-c2ccccc2)nc2ccc(Cl)cn12	none
COc1ccc(NC(=O)c2ccco2)cc1NC(=O)c1ccc(Br)o1	AHR activator 58
Cc1cccc(Cl)c1NC(=S)NCCc1ccccn1	none
N#C/C(=N/Nc1ccc(OC(F)(F)F)cc1)C(N)=S	AHR activator 54
O=C(c1ccco1)N1CCN(c2ncnc3c(-c4ccccc4)nsc23)CC1	AHR activator 66.3
CCc1ccccc1OCC(=O)OCC(=O)Nc1cc(C)on1	DAX1 inh-1 3.8
O=C(COC(=O)c1ccc(NS(=O)(=O)c2ccc(Br)s2)cc1)NC1CCCC1	none
COc1ccc(NC(=O)/C(C#N)=C\c2ccc(N3CCOCC3)o2)cc1	hgDAF-12 ag 13
Cc1ccc(C)c(NC(=S)NNC(=O)c2csc3c2CCCC3)c1	none
Cc1ccsc1CNc1ncnc2ccc(-c3c(C)noc3C)cc12	AHR activator 55.9
COC(=O)c1cc(N=Cc2c(O)c3ccccc3oc2=O)cc(C(=O)OC)c1	DAX1 inh-2 9.2 (no result: hcDAF12 agonist, hgDAF-12 ag, DAX1 inh-1, ssDAF12 agonist)
O=C(Nc1ccccc1N1CCCCC1)c1cccc([N+](=O)[O-])c1	none
CCCOc1ccccc1N/C(=N/c1nc(C)cc(C)n1)NC(=O)COc1ccc(OC)cc1	none
O=C1CCN(C(=O)c2ccc(Cl)cc2)N1	none
CCOC(=O)c1cn2nc(N3CCCCC3)ccc2n1	none
COc1cc(NC(=O)COC(=O)CO/N=C(\C)c2ccc3c(c2)OCO3)cc(OC)c1OC	none
Cc1nn(-c2ccccc2)c2c1C(c1cccs1)C(C#N)=C(N)O2 (configuration not stated)	AHR activator 55 (no result: hcDAF12 agonist, hgDAF-12 ag, DAX1 inh-1, ssDAF12 agonist)
O=C(NNC(=O)C12CC3CC(CC(C3)C1)C2)c1cccc(O)c1	none
O=C(O)c1cc(NC(=O)c2ccc(Cl)c([N+](=O)[O-])c2)cc(C(=O)O)c1	none
C(=C\c1nc(N2CCCCCC2)c2ccccc2n1)/c1ccccc1	AHR activator 78
Cc1ccc(CN2CCN(/N=C/c3ccccc3)CC2)cc1	DAX1 inh-2 7.7
CCOC(=O)N1CCN(C(=O)Cc2cccs2)CC1	none
Cn1nc(C(=O)Nc2ccc(S(=O)(=O)Nc3ncccn3)cc2)ccc1=O	DAX1 inh-2 5.1
CSc1ccccc1NC(=O)CN(C)Cc1ccc(Br)cc1	none
CCc1nc(NCc2cccnc2)c2oc3ccccc3c2n1	AHR activator 64
O=C(/C=C/c1ccccc1)Nc1ccc(N2CCCCC2)cc1	hgDAF-12 ag 13
Cc1nc(S/C(=C/c2ccc(-c3ccc(Cl)cc3)o2)C(=O)O)n[nH]1	AHR activator 57
CCOc1ccc(S(=O)(=O)N/N=C\c2ccc3c(c2)OCO3)cc1	none (no result: AHR activator)
COc1ccccc1NC(=O)c1[nH]c(C)c(C(C)=O)c1C	AHR activator 54.7
O=C(Nc1ccc(Cl)c(S(=O)(=O)N2CCOCC2)c1)c1cc(-c2ccccn2)nc2ccccc12	none
COc1ccc(OC)c(NC(=O)C(C#N)=Cc2ccco2)c1	none (no result: AHR activator)
CC(C)(C)Cc1c(-c2cccc(Cl)c2)nc2ccc(Br)cn12	ssDAF12 agonist 2.1 (no result: DAX1 inh-2, AHR activator)
COc1ccc(NC(=O)c2cc(-c3cc(C)cc(C)c3O)n[nH]2)cc1Cl	AHR activator 80
Cc1ccc(C)c(CSc2nc3[nH]ncc3c(=O)[nH]2)c1	AHR activator 48
Cc1cccc(NC(=O)c2cnc3n(c2=O)CCS3)c1	none
Cc1cccc(C(=O)Nc2nc3ccc(S(C)(=O)=O)cc3s2)c1	none (no result: AHR activator)
CCOc1cc2[nH]c(=O)n(CCc3ccc(OC)c(OC)c3)c(=O)c2cc1OCC	none
O=C(NCc1ccco1)c1ccc(Cl)c(S(=O)(=O)N2CCOCC2)c1	none
S=c1[nH]nc(-c2ccco2)n1/N=C/c1cccs1	none
Cc1ccc(-c2c[n+](CC(=O)Nc3ccccc3C)c3n2CCC3)cc1	DAX1 inh-2 4.3
COc1cc(CNc2cccc(F)c2)cc(Br)c1O	ssDAF12 agonist 1.5
CCC(=O)Nc1ccc(S(=O)(=O)Nc2ncccn2)cc1	none
Cc1ccc(S(=O)(=O)N2CCN(c3nc(CN4CCCC4)nc4sc(C)c(C)c34)CC2)cc1	none
c1csc(-c2nc3ccccc3s2)c1	DAX1 inh-2 4.6
O=C(c1ccco1)N1CCN(C2CN(Cc3ccccc3)S(=O)(=O)C2)CC1 (configuration not stated)	none (no result: DAX1 inh-2, AHR activator)
COc1cc(/C=N/NC(=S)Nc2cccc(C(=O)O)c2)ccc1O	none
CCc1nn(CCCC(=O)N2CCC(C)CC2)c(=O)c2cc3occc3n12	none
Cc1nc(Nc2ccc3c(c2)OCCO3)c2oc3ccccc3c2n1	none
O=C(OCc1nc2ccccc2c(=O)[nH]1)c1cccs1	AHR activator 55
COCCN(C(=S)Nc1c(C)cccc1C)C(C)c1cccnc1 (configuration not stated)	none
O=C(O)C1CCC(N2C(=O)C3C4CCC(C4)C3C2=O)CC1 (configuration not stated)	none
COC(=O)c1sccc1NC(=O)c1csc(C)c1	ssDAF12 agonist 1.0
CCn1cc(/C=C/C(=O)c2ccc(O)cc2)c(C)n1	hgDAF-12 ag 14.8, DAX1 inh-2 12.7
COc1ccc(N2CCN(C(=O)C3CCCO3)CC2)cc1 (configuration not stated)	none
CCn1cc(Br)c(C(=O)Nc2cccc(Cl)c2)n1	none
CCOC(=O)C1=C(C)NC(=O)NC1c1ccc(-c2ccc(F)cc2)o1 (configuration not stated)	none
O=c1c(OC2OC(CO)C(O)C(O)C2OC2OC(CO)C(O)C(O)C2O)c(-c2ccc(O)cc2)oc2cc(O)cc(O)c12 (configuration not stated)	DAX1 inh-2 4.6
Cc1c(C(=O)NCC2CCCO2)oc2ccc(Br)cc12 (configuration not stated)	DAX1 inh-1 3.8
CCCCNCc1nc2ccccc2c(=O)[nH]1	none
COc1ccc(Nc2nc(-c3sc(N)nc3C)cs2)cc1	none
